Data reported in PubChem BioAssay AID1159580 (chemical genetic matrix, 2015).
Screen size: about 5,500 compounds; about 2,000 (36%) were called active. Roughly 18% stayed inconclusive and do not appear here. The list shows a part of the results. A number with no mark means an inactive call. No stated cut-off is given here; in the data, active means normalized growth mostly below about 0.91 (no sharp cut-off); inconclusive means no clear call, values can overlap the other calls; inactive means mostly above about 0.92.

Assay: chemical genetic growth profiling, strain panel (AID 1159580);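 further: tested at 20 µM; growth read once vehicle control cultures reached saturation at 30 °C; 1 = growth at the plate median or of vehicle wells; lower values mean less growth of the strain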
Settings: growth OD

Compound: CCCCOc1ccc(OCCCN2CCOCC2)cc1
- normalized growth (S. cerevisiae deletion strains, locus YJR075W, strain HOC1, hits give low values): 0.806 (active)
- normalized growth (S. cerevisiae deletion strains, locus YKL009W, strain mrt4, hits give low values): 1
- normalized growth (S. cerevisiae deletion strains, locus YKL068W, hits give low values): 0.998
- normalized growth (S. cerevisiae deletion strains, locus YKL085W, strain MDH1 (second series), hits give low values): 0.997
- normalized growth (S. cerevisiae deletion strains, locus YKL085W, strain MDH1, hits give low values): 0.997
- normalized growth (S. cerevisiae deletion strains, locus YKL160W, strain elf1, hits give low values): 0.914
- normalized growth (S. cerevisiae deletion strains, locus YKL190W, strain CNB1, hits give low values): 0.871 (active)
- normalized growth (S. cerevisiae deletion strains, locus YKR001C, strain vps1, hits give low values): 0.572 (active)
- normalized growth (S. cerevisiae deletion strains, locus YKR026C, strain gcn3, hits give low values): 0.985
- normalized growth (S. cerevisiae deletion strains, locus YKR091W, strain srl3, hits give low values): 0.992
- normalized growth (S. cerevisiae deletion strains, locus YLL001W, strain dnm1, hits give low values): 0.944
- normalized growth (S. cerevisiae deletion strains, locus YLL026W, hits give low values): 0.98
- normalized growth (S. cerevisiae deletion strains, locus YLL041C, strain sdh2, hits give low values): 0.958
- normalized growth (S. cerevisiae deletion strains, locus YLR027C, strain aat2, hits give low values): 0.977
- normalized growth (S. cerevisiae deletion strains, locus YLR039C, strain RIC1, hits give low values): 1.22
- normalized growth (S. cerevisiae deletion strains, locus YLR058C, strain SHM2, hits give low values): 0.908
- normalized growth (S. cerevisiae deletion strains, locus YLR102C, strain apc9, hits give low values): 0.989
- normalized growth (S. cerevisiae deletion strains, locus YLR113W, strain HOG1, hits give low values): 1.03
- normalized growth (S. cerevisiae deletion strains, locus YLR221C, strain rsa3, hits give low values): 0.919
- normalized growth (S. cerevisiae deletion strains, locus YLR258W, strain gsy2, hits give low values): 0.946
- normalized growth (S. cerevisiae deletion strains, locus YLR262C, strain YPT6 (second series), hits give low values): 0.771 (active)
- normalized growth (S. cerevisiae deletion strains, locus YLR262C, strain YPT6, hits give low values): 1.16
- normalized growth (S. cerevisiae deletion strains, locus YLR268W, strain sec22, hits give low values): 0.873 (active)
- normalized growth (S. cerevisiae deletion strains, locus YLR320W, strain mms22, hits give low values): 0.609 (active)
- normalized growth (S. cerevisiae deletion strains, locus YLR330W, strain CHS5, hits give low values): 0.969
- normalized growth (S. cerevisiae deletion strains, locus YLR342W, strain FKS1 (second series), hits give low values): 0.87
- normalized growth (S. cerevisiae deletion strains, locus YLR342W, strain FKS1, hits give low values): 0.985
- normalized growth (S. cerevisiae deletion strains, locus YLR357W, strain rsc2, hits give low values): 1.08
- normalized growth (S. cerevisiae deletion strains, locus YLR370C, strain arc18, hits give low values): 0.986
- normalized growth (S. cerevisiae deletion strains, locus YLR371W, strain rom2, hits give low values): 0.965
- normalized growth (S. cerevisiae deletion strains, locus YLR384C, strain iki3, hits give low values): 0.934
- normalized growth (S. cerevisiae deletion strains, locus YLR418C, strain cdc73, hits give low values): 0.736 (active)
- normalized growth (S. cerevisiae deletion strains, locus YML016C, strain PPZ1, hits give low values): 0.985
- normalized growth (S. cerevisiae deletion strains, locus YML032C, strain rad52, hits give low values): 0.848 (active)
- normalized growth (S. cerevisiae deletion strains, locus YML120C, strain ndi1, hits give low values): 1.01
- normalized growth (S. cerevisiae deletion strains, locus YML124C, strain tub3, hits give low values): 0.997
- normalized growth (S. cerevisiae deletion strains, locus YMR058W, strain fet3, hits give low values): 0.927
- normalized growth (S. cerevisiae deletion strains, locus YMR078C, strain ctf18, hits give low values): 0.975
- normalized growth (S. cerevisiae deletion strains, locus YMR125W, strain sto1, hits give low values): 0.973
- normalized growth (S. cerevisiae deletion strains, locus YMR129W, hits give low values): 1
- normalized growth (S. cerevisiae deletion strains, locus YMR205C, strain PFK2, hits give low values): 0.897
- normalized growth (S. cerevisiae deletion strains, locus YMR223W, strain ubp8, hits give low values): 0.88 (active)
- normalized growth (S. cerevisiae deletion strains, locus YMR231W, strain pep5, hits give low values): 0.967
- normalized growth (S. cerevisiae deletion strains, locus YMR263W, strain SAP30, hits give low values): 0.946
- normalized growth (S. cerevisiae deletion strains, locus YMR307W, strain GAS1, hits give low values): 1
- normalized growth (S. cerevisiae deletion strains, locus YNL067W, strain RPL9B, hits give low values): 0.829 (active)
- normalized growth (S. cerevisiae deletion strains, locus YNL071W, strain lat1, hits give low values): 0.663 (active)
- normalized growth (S. cerevisiae deletion strains, locus YNL128W, strain TEP1, hits give low values): 0.986
- normalized growth (S. cerevisiae deletion strains, locus YNL153C, strain GIM3, hits give low values): 0.903
- normalized growth (S. cerevisiae deletion strains, locus YNL183C, strain NPR1, hits give low values): 0.917
- normalized growth (S. cerevisiae deletion strains, locus YNL209W, strain ssb2, hits give low values): 0.965
- normalized growth (S. cerevisiae deletion strains, locus YNL233W, strain BNI4, hits give low values): 0.767 (active)
- normalized growth (S. cerevisiae deletion strains, locus YNL248C, strain rpa49, hits give low values): 0.769 (active)
- normalized growth (S. cerevisiae deletion strains, locus YNL250W, strain rad50, hits give low values): 0.963
- normalized growth (S. cerevisiae deletion strains, locus YNL271C, strain bni1, hits give low values): 0.966
- normalized growth (S. cerevisiae deletion strains, locus YNL298W, strain CLA4, hits give low values): 0.975
- normalized growth (S. cerevisiae deletion strains, locus YNL307C, strain MCK1, hits give low values): 0.649 (active)
- normalized growth (S. cerevisiae deletion strains, locus YNL322C, strain KRE1 (second series), hits give low values): 1.02
- normalized growth (S. cerevisiae deletion strains, locus YNL322C, strain KRE1, hits give low values): 0.977
- normalized growth (S. cerevisiae deletion strains, locus YNR049C, strain mso1, hits give low values): 0.978
- normalized growth (S. cerevisiae deletion strains, locus YNR052C, strain pop2, hits give low values): 0.83 (active)
- normalized growth (S. cerevisiae deletion strains, locus YOL006C, strain TOP1, hits give low values): 0.239 (active)
- normalized growth (S. cerevisiae deletion strains, locus YOL012C, strain htz1): 1.06
- normalized growth (S. cerevisiae deletion strains, locus YOL147C, strain pex11, hits give low values): 0.962
- normalized growth (S. cerevisiae deletion strains, locus YOR001W, strain rrp6, hits give low values): 0.8 (active)
- normalized growth (S. cerevisiae deletion strains, locus YOR061W, strain CKA2, hits give low values): 0.987
- normalized growth (S. cerevisiae deletion strains, locus YOR069W, strain VPS5, hits give low values): 0.995
- normalized growth (S. cerevisiae deletion strains, locus YOR070C, strain gyp1, hits give low values): 0.632 (active)
- normalized growth (S. cerevisiae deletion strains, locus YOR080W, strain dia2, hits give low values): 0.985
- normalized growth (S. cerevisiae deletion strains, locus YOR083W, strain WHI5, hits give low values): 0.931
- normalized growth (S. cerevisiae deletion strains, locus YOR106W, strain vam3, hits give low values): 0.875
- normalized growth (S. cerevisiae deletion strains, locus YOR136W, strain idh2, hits give low values): 0.962
- normalized growth (S. cerevisiae deletion strains, locus YOR144C, strain elg1, hits give low values): 0.994
- normalized growth (S. cerevisiae deletion strains, locus YOR184W, strain ser1, hits give low values): 0.742 (active)
- normalized growth (S. cerevisiae deletion strains, locus YOR231W, strain MKK1, hits give low values): 0.984
- normalized growth (S. cerevisiae deletion strains, locus YOR265W, strain rbl2, hits give low values): 0.967
- normalized growth (S. cerevisiae deletion strains, locus YOR270C, strain vph1, hits give low values): 0.41 (active)
- normalized growth (S. cerevisiae deletion strains, locus YOR290C, strain snf2, hits give low values): 0.917
- normalized growth (S. cerevisiae deletion strains, locus YOR316C, strain cot1, hits give low values): 0.99
- normalized growth (S. cerevisiae deletion strains, locus YPL051W, strain arl3, hits give low values): 0.873 (active)
- normalized growth (S. cerevisiae deletion strains, locus YPL055C, strain LGE1, hits give low values): 0.857
- normalized growth (S. cerevisiae deletion strains, locus YPL078C, strain atp4, hits give low values): 0.941
- normalized growth (S. cerevisiae deletion strains, locus YPL106C, strain sse1, hits give low values): 1.09
- normalized growth (S. cerevisiae deletion strains, locus YPL240C, strain hsp82, hits give low values): 0.982
- normalized growth (S. cerevisiae deletion strains, locus YPL241C, strain CIN2, hits give low values): 0.992
- normalized growth (S. cerevisiae deletion strains, locus YPL256C, strain CLN2, hits give low values): 1.02
- normalized growth (S. cerevisiae deletion strains, locus YPR119W, strain clb2, hits give low values): 1.01
- normalized growth (S. cerevisiae deletion strains, locus YPR141C, strain kar3, hits give low values): 0.984
- normalized growth (S. cerevisiae deletion strains, locus YPR163C, strain tif3, hits give low values): 0.765 (active)
- normalized growth (S. cerevisiae deletion strains, locus YPR167C, strain met16, hits give low values): 0.977
- normalized growth (S. cerevisiae deletion strains, strain wtn01, hits give low values): 0.856 (active)
- normalized growth (S. cerevisiae strains, strain wild type, hits give low values): 0.895 (active)
